RAM network inhibition data for 39 molecules are collected here from PubChem BioAssay.

The source made the active and inactive calls.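 Rule for the calls: active = RAM network inhibition above 8.4% in each of two replicates, 3 SD over the compound average; inconclusive = above 8.4% inhibition in only one replicate; inactive = 8.4% inhibition or less in each replicate.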

This test can be described thus: RAM signaling pathway blockade in yeast – S. cerevisiae, Pdr1DBD-CYC8 efflux-inhibited sensitized strain, primary screen (AID 1298).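 Note: 0% = DMSO untreated cells without growth and 100% = 10 µM 1-NA-PP1 full growth; higher means more yeast growth rescued from 5-FOA killing.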 As to conditions: S. cerevisiae cbk1-as DSE1-URA3 strain, 5-FOA growth OD615, 2 d; at 50 µM; stronger effect = higher value.
For the molecule `Cc1ccc(CNC(=O)C2CCCN(S(=O)(=O)c3cnc[nH]3)C2)cc1` (centres undefined), the RAM network inhibition was 1.04% (inactive).

Turning to `COc1cc2c(cc1OC)C(c1ccc(C)o1)CC(=O)N2` (centres undefined), the RAM network inhibition was 0.73% (inactive).

For the molecule `COc1ccc(S(=O)(=O)Nc2ccc(F)c(Cl)c2)cc1OC`, the RAM network inhibition is 1.81% (inactive).

For the molecule `O=C(OCCN(CCOC(=O)c1ccncc1)S(=O)(=O)c1cccs1)c1ccncc1`, the RAM network inhibition was 4.78% (inactive).

For the molecule `N#CCCN(Cc1cccnc1)C(=O)Nc1ccc(Cl)c(Cl)c1`, the RAM network inhibition was 4.53% (inactive).

For `NC(=O)CN1C(=O)C(O)(CC(=O)c2ccccc2O)c2ccccc21` (centres undefined), the RAM network inhibition is 2.98% (inactive).

Regarding `CCCOc1ccc(C2C(C(=O)OC)=CN(CCOC)C=C2C(=O)OC)cc1`, the RAM network inhibition was 5.46% (inactive).

For `C(=N\c1c(-c2ccccc2)nc2n1CCS2)/c1ccccc1`, the RAM network inhibition is 6.86% (inactive).

On to `COC(=O)c1cn(NC(=O)C2CCCO2)c(=O)c2ccccc12` (centres undefined), for which the RAM network inhibition was 3% (inactive).

Turning to `CCN1CCN(C(=O)C2CC(c3ccc(F)cc3)=NO2)CC1` (centres undefined), the RAM network inhibition is 2.03% (inactive).

As to `CCOC(=O)C1CCN(Cc2ccc(OC)c(C)c2OC)CC1`, the RAM network inhibition was 1.41% (inactive).

Regarding `Cn1c(NC(=O)c2ccccc2NC(=O)C(C)(C)C)nc2ccccc21`, the RAM network inhibition was 1.74% (inactive).

With `Cc1cccc(CN2CCC(CNC(=O)C3CCCN(S(=O)(=O)c4cnc[nH]4)C3)CC2)c1` (centres undefined), the RAM network inhibition was 4.03% (inactive).

For the molecule `CC1CC(NC(=O)c2cnc3n(c2=O)CCS3)CC(C)(C)C1` (centres undefined), the RAM network inhibition was 0.68% (inactive).

For the molecule `CC1CCCN(S(=O)(=O)c2coc(C(N)=O)c2)C1` (centres undefined), the RAM network inhibition was 2.99% (inactive).

On to `O=C(NCc1ccc2c(c1)OCO2)C1CCCN(S(=O)(=O)c2cccc3cccnc23)C1` (centres undefined), for which the RAM network inhibition is 5.25% (inactive).

As to `CC(C)(O)C#Cc1ccc(C(=O)N2CCN(C(=O)c3ccco3)CC2)cc1`, the RAM network inhibition was 2.19% (inactive).

Consider `COC(=O)C1=C(C)Nc2nnnn2C1c1ccc(Cl)cc1Cl` (centres undefined), for which the RAM network inhibition is 0.11% (inactive).

On to `CC(NC(=O)C1CC1)C(c1cccs1)N1CCN(c2ccccc2)CC1` (centres undefined), for which the RAM network inhibition was -0.26% (inactive).

With `O=C(Nc1c(C(=O)NCc2ccco2)cnn1-c1ccccc1)c1ccc(F)cc1`, the RAM network inhibition was 0.53% (inactive).

For the molecule `COc1ccc(-n2c(Cc3cccn3C)nnc2SCC(=O)Nc2cccc(Cl)c2)cc1`, the RAM network inhibition is 11% (inactive).

For the molecule `CCOC(=O)N1CCN(C(=O)c2ccc3nc4ccsc4c(=O)n3c2)CC1`, the RAM network inhibition was -0.16% (inactive).

Regarding `CCC(C)C(=O)Nc1nc2c(s1)C(=O)CC(C)(C)C2` (centres undefined), the RAM network inhibition is 1.9% (inactive).

Regarding `COc1cc2c(cc1OC)CN(C(=O)CSc1nc3[nH]ncc3c(=O)n1-c1ccccc1)CC2`, the RAM network inhibition is 2.58% (inactive).

For the molecule `CC(NC(=O)c1cc2c(=O)n(C)c3ccccc3c2n1C)c1ccc2c(c1)OCCO2` (centres undefined), the RAM network inhibition was 3.77% (inactive).

Regarding `O=C(C1CCCN1S(=O)(=O)c1cccc2cccnc12)N1CCn2c1nc1ccccc12` (centres undefined), the RAM network inhibition is 1.58% (inactive).

On to `CCn1c(SCC(=O)Nc2cc(C)ccc2C)nc2c(c1=O)SC(C)C2` (centres undefined), for which the RAM network inhibition is 4.64% (inactive).

Take `CCOC(=O)c1sc2nc(NC(=O)COc3ccccc3)sc2c1C`: the RAM network inhibition is 0.88% (inactive).

For `Cc1ccc(-n2ncc3c(N4CCCC(C)C4)ncnc32)c(C)c1` (centres undefined), the RAM network inhibition was 2.4% (inactive).

In the case of `O=C(O)C1C2C=CC3(CN(C4CCCC4)C(=O)C13)O2` (centres undefined), the RAM network inhibition was -0.17% (inactive).

`CCCCSc1nc2c(cnn2-c2ccc(F)cc2)c(=O)[nH]1`: the RAM network inhibition was 6.19% (inactive).

Regarding `CCCCCn1c(=O)[nH]c2cc(C(=O)NCCN3CCOCC3)ccc2c1=O`, the RAM network inhibition is 5.23% (inactive).

As to `Cc1ccc(-c2cc3nc4c(c(=O)n3[nH]2)CCCC4)cc1`, the RAM network inhibition was 5.06% (inactive).

For the molecule `CCCOC(=O)c1[nH]c2c(c1C)C(=O)CC(c1cc(OC)c(OC)c(OC)c1)C2` (centres undefined), the RAM network inhibition is 5.86% (inactive).

For `COc1cccc(-c2nc3n(n2)C(c2ccccc2Cl)C(C(N)=O)=C(C)N3)c1` (centres undefined), the RAM network inhibition is 3.45% (inactive).

Regarding `Cc1c(NC(=O)c2ccc(Br)o2)c(=O)n(-c2ccccc2)n1C`, the RAM network inhibition is 2.23% (inactive).

With `COc1ccc(-c2nc(CS(=O)CC(=O)NCc3ccccn3)c(C)o2)cc1` (centres undefined), the RAM network inhibition was 5.75% (inactive).

Take `CCOc1cc(C2NC(=O)NC(O)(C(F)(F)F)C2C(=O)c2ccccc2)ccc1OC` (centres undefined): the RAM network inhibition is 0.2% (inactive).

`CN(CCCNC(=O)c1cn(C)c2ccc(S(=O)(=O)N(C)C)cc2c1=O)c1ccccc1`: the RAM network inhibition was 7.85% (inactive).
